From PubChem BioAssay AID1159580 (chemical genetic matrix, 2015)
Where “and” joins values, the source holds several entries; their conditions need not be identical. Identical values can stand only once. About 2,000 (36%) of roughly 5,500 compounds were called active. Not shown: some 18% with an inconclusive outcome. No stated cut-off is given here; in the data, active means normalized growth mostly below about 0.91 (no sharp cut-off); inconclusive means no clear call, values can overlap the other calls; inactive means mostly above about 0.92. The list shows a part of the results.

Test: chemical genetic growth profiling, strain panel (AID 1159580);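 further: tested at 20 µM; growth read once vehicle control cultures reached saturation at 30 °C; 1 = growth at the plate median or of vehicle wells; lower values mean less growth of the strain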
Conditions: S. cerevisiae deletion strains, growth OD

Measured: normalized growth

C=C[C@H]1CN2CC[C@H]1C[C@@H]2[C@H](O)c1ccnc2ccccc12
inactive: locus YAL013W, strain DEP1, hits give low values 1 | locus YAL021C, strain ccr4, hits give low values 1.01 | locus YAL026C, strain drs2, hits give low values 0.994 | locus YAL030W, strain snc1, hits give low values 0.999 | locus YBL061C, strain skt5, hits give low values 0.992 | locus YBR009C, strain hhf1, hits give low values 0.988 | locus YBR021W, strain FUR4, hits give low values 1.02 | locus YBR023C, strain chs3, hits give low values 0.981 | locus YBR171W, strain sec66, hits give low values 0.988 | locus YBR229C, strain ROT2, hits give low values 0.995 | locus YBR231C, strain swc5, hits give low values 0.989 | locus YBR279W, strain paf1, hits give low values 0.996 | locus YCL011C, strain gbp2, hits give low values 0.988 | locus YCL016C, strain dcc1, hits give low values 0.979 | locus YCL029C, strain bik1, hits give low values 0.973 | locus YCL069W, strain vba3, hits give low values 0.987 | locus YCR088W, strain abp1, hits give low values 0.994 | locus YDL005C, strain med2, hits give low values 0.975 | locus YDL035C, strain GPR1, hits give low values 1.02 | locus YDL040C, strain nat1, hits give low values 0.983 | locus YDL074C, strain BRE1, hits give low values 0.999 | locus YDL101C, strain DUN1, hits give low values 0.985 | locus YDL134C, strain PPH21, hits give low values 0.997 | locus YDL185W, strain tfp1, hits give low values 0.976 | locus YDL192W, strain arf1, hits give low values 0.98 | locus YDR001C, strain nth1, hits give low values 0.985 | locus YDR069C, strain doa4, hits give low values 0.996 | locus YDR101C, strain arx1, hits give low values 0.985 | locus YDR137W, strain rgp1, hits give low values 0.99 | locus YDR150W, strain NUM1, hits give low values 0.986 | locus YDR159W, strain sac3, hits give low values 1.02 | locus YDR162C, strain NBP2, hits give low values 0.988 | locus YDR195W, strain ref2 0.989 | locus YDR297W, strain sur2, hits give low values 1.01 | locus YDR318W, strain mcm21, hits give low values 0.985 | locus YDR334W, strain swr1, hits give low values 0.977 | locus YDR335W, strain msn5, hits give low values 0.99 | locus YDR388W, hits give low values 0.988 | locus YDR392W, strain spt3, hits give low values 0.973 | locus YDR502C, strain sam2, hits give low values 0.982 | locus YEL003W, strain gim4, hits give low values 0.989 | locus YEL037C, strain rad23, hits give low values 0.983 | locus YEL061C, strain CIN8 (second series), hits give low values 0.993 | locus YEL061C, strain CIN8, hits give low values 0.998 | locus YER015W, strain faa2, hits give low values 0.986 | locus YER016W, strain bim1, hits give low values 0.987 | locus YER110C, hits give low values 0.981 | locus YER111C, strain swi4, hits give low values 0.975 | locus YER155C, strain BEM2 (second series), hits give low values 0.972 | locus YER155C, strain BEM2, hits give low values 0.995 | locus YER167W, strain BCK2, hits give low values 1 | locus YFR010W, strain ubp6, hits give low values 0.999 | locus YGL078C, strain dbp3, hits give low values 1.01 | locus YGL086W, strain mad1, hits give low values 1.01 | locus YGL167C, strain pmr1, hits give low values 0.993 | locus YGL173C, strain kem1, hits give low values 0.981 | locus YGL227W, strain vid30, hits give low values 0.984 | locus YGL240W, strain doc1, hits give low values 0.986 | locus YGL248W, strain PDE1, hits give low values 0.994 | locus YGL253W, strain hxk2, hits give low values 0.994 | locus YGR078C, strain PAC10, hits give low values 0.988 | locus YGR135W, strain pre9, hits give low values 0.978 | locus YGR229C, strain SMI1, hits give low values 1.02 | locus YGR252W, strain gcn5, hits give low values 1.17 | locus YHR013C, strain ard1, hits give low values 0.962 | locus YHR027C, strain rpn1, hits give low values 0.992 | locus YHR030C, strain SLT2, hits give low values 0.994 and 0.988 | locus YHR079C, strain IRE1 (second series), hits give low values 0.979 | locus YHR079C, strain IRE1, hits give low values 1 | locus YHR094C, strain hxt1, hits give low values 0.97 | locus YHR129C, strain ARP1, hits give low values 0.989 | locus YHR142W, strain chs7, hits give low values 0.974 | locus YHR200W, strain rpn10, hits give low values 0.994 | locus YIL066C, strain RNR3, hits give low values 0.992 | locus YIL073C, strain SPO22, hits give low values 0.928 | locus YIL125W, strain kgd1, hits give low values 0.988 | locus YIR030C, strain dcg1, hits give low values 0.989 | locus YJL092W, strain hpr5, hits give low values 0.99 | locus YJL095W, strain BCK1 (second series), hits give low values 0.985 | locus YJL095W, strain BCK1, hits give low values 0.977 and 1 | locus YJL115W, strain asf1, hits give low values 0.972 | locus YJL129C, strain trk1, hits give low values 0.992 | locus YJL134W, strain LCB3, hits give low values 0.992 | locus YJL154C, strain vps35, hits give low values 0.971 | locus YJL164C, strain tpk1, hits give low values 0.987 | locus YJL166W, strain qcr8, hits give low values 1 | locus YJL168C, strain set2, hits give low values 0.983 | locus YJL187C, strain SWE1 (second series), hits give low values 0.956 | locus YJR043C, strain POL32, hits give low values 0.996 | locus YJR066W, strain TOR1, hits give low values 0.989 | locus YJR075W, strain HOC1, hits give low values 0.978
